Screening data (PubChem)
The list is not random: actives were taken first. Their share in the collection is about 8.6%.
Lassa entry = blocks Lassa virus binding or cell entry; Lassa virus pseudotyped entry inhibition, cell-based qHTS; Potency, µM (top dose mostly 49.2 µM), without a hit: top-dose activity change, negative = inhibition, usual class: inhibitors; 18,000 tested, 4.1% active; AID 720533
Marburg entry = blocks Marburg virus binding or cell entry; Marburg virus pseudotype entry/binding inhibition, cell-based; 18,000 tested, 6.5% active; Potency, µM (top dose mostly 49.2 µM), inactives show top-dose activity change, negative = inhibition, actives largely listed as inhibitors
Active calls of the source: *; ? = inconclusive; . = not tested or not shown; ! = repeats disagree; [ ] = remark or other dose. Calls come from the whole dose curve; tested in HEK293 cells. % is set by controls: 0 for no effect and ±100 for the full control effect; potency is the fitted concentration of half-maximal effect.

SMILES	Lassa entry	Marburg entry
O[C@H](CC#CCOc1ccccc1)COCc1ccccc1	22.3%[8.59 µM]	70.6%[8.59 µM]
CCCCCCCCCCCCCCCC(=O)OCCC1CCN(CCCN2c3ccccc3Sc3ccc(S(=O)(=O)N(C)C)cc32)CC1	21.1%	-12.9%
COc1cc([C@@H]2c3cc4c(cc3C(OC3OC5COC(C)OC5C(O)C3O)C3COC(=O)[C@@H]32)OCO4)cc(OC)c1O (some centres undefined)	7.94µM*	25.1µM*
O=C(NN=C1C[C@@H](O)[C@H](O)[C@H]2[C@@H]3C(=O)N(C4CCCCC4)C(=O)[C@@H]3CC[C@H]12)OCc1ccccc1	-10.1%[8.59 µM]	?
COc1ccc(C(=O)OC2C[C@H]3CC[C@@H](C2)N3C)cc1OC (some centres undefined)	8.5%[17.8 µM]	-20.3%[17.8 µM]
c1ccc(C(O[C@H]2CCCN(CCc3ccc4c(c3)OCO4)C2)c2ccccc2)cc1	-4.1%	?
COC[C@@H](OC(C)=O)[C@H]1OCc2ccccc2[C@H]1C=Cc1ccccc1	-3.7%[8.59 µM]	1.3%[8.59 µM]
CC(C)CN[S+](=O)([O-])c1ccc(Br)cc1N1CCC[C@H]1CO	15.1%	13.7%
COc1ccc([C@]23Cc4cc(OC)c(OC)cc4[C@H](O2)C2=C(CCCC2=O)O3)cc1	2.7%[8.59 µM]	6.0%[8.59 µM]
CC[C@@]1([C@@H]2O[C@@H]([C@H]3O[C@@](O)(CO)[C@H](C)C[C@@H]3C)C[C@@H]2C)CC[C@H]([C@]2(C)CC[C@]3(C[C@H](O)[C@@H](C)[C@@H]([C@@H](C)[C@@H](OC)[C@H](C)C(=O)O)O3)O2)O1 (stereo in doubt)	2.82µM*!	3.98µM*!
COc1cccc([C@@H]2Oc3ccc(Br)cc3C(=O)[C@@H]2O)c1	34.2%[8.59 µM]	30.6%[8.59 µM]
C=C[C@H](CCCCCC)[C@@H]1C[C@H](CCCCCCCCCCC)O[P@](=O)(OC)O1	.	-33.3%
COc1cc(/C=C/C(=O)c2cccs2)cc(OC)c1OC	31.6µM*	?
C=CCO[C@@H]1C=C[C@@H](c2ccccc2)O[C@@H]1COC	3.6%[8.59 µM]	18.3%[8.59 µM]
COC(=O)C1=C(C(=O)OC)[C@@H]2N(Cc3ccccc3)c3ccccc3[C@@]23CCC(=O)N(CCc2ccccn2)C3=N1	-22.8%[8.59 µM]	?
COc1cccc([C@H]2Oc3ccc(OC)cc3C(=NO[C@@H](C)c3cn([C@H](CO)Cc4ccccc4)nn3)[C@H]2O)c1	11.4%[8.59 µM]	5.1%[8.59 µM]
COc1cc([C@@H]2c3cc4c(cc3[C@@H](O[C@@H]3O[C@@H]5CO[C@@H](C)O[C@H]5[C@H](O)[C@H]3O)[C@H]3COC(=O)[C@H]23)OCO4)cc(OC)c1O	1.12µM*	?
CN(C)c1ccc(-c2nc(N(C)C)c3ccccc3n2)cc1	-7.3%	11.2µM*
CCOC(=O)C1=C[C@@]2(CC)CCCN3CCc4c(n1c1ccccc41)C32 (some centres undefined)	-6.8%	10µM*
OCCN1CCN(CCCN2c3ccccc3Sc3ccc(Cl)cc32)CC1	?	2.24µM*
CSc1ccc2c(c1)[C@H](N1CCN(C)CC1)Cc1ccccc1S2	28.2µM*!	11.2µM*
COc1ccc(O[C@H]2C=C[C@@H](c3ccccc3)O[C@H]2COC(=O)CCC(C)=NO[C@@H](C)c2cc(-c3c(C)cc(C)cc3C)no2)cc1	-15.8%[8.59 µM]	3.1%[8.59 µM]
O=c1cc(-c2ccc(O)cc2)oc2ccc(O)cc12	11.2µM*	55.7%
O=C(OCC(O)CO)c1ccccc1Nc1ccnc2cc(Cl)ccc12 (centres undefined)	-12.7%	-10.8%
COC(=O)CC(Oc1c(C)n(C)c2ccccc2c1=O)c1ccccc1 (centres undefined)	-6.0%[8.59 µM]	-4.7%[8.59 µM]
SMILES	Lassa entry	Marburg entry
CC(=O)OC1C[C@@]2(C)C(c3ccoc3)C[C@H]3O[C@@]32[C@@]2(C)C(=O)C(O)=C3C(C)(C)C(=O)C=C[C@]3(C)C12 (some centres undefined)	?	2.51µM*
CCCCCC(=O)N1C[C@H](n2cc(-c3ccc(F)cc3)nn2)[C@@H](O)C[C@H]1c1ccc(OC)cc1	-29.9%	?
COC1=CC(=O)C(C(=O)c2ccccc2)=CC1=O	-3.6%	10.3%
CC(=O)OC[C@H]1O[C@H](CC=NO[C@@H](C)CN2CCCc3nc(C)c(C)cc32)C=C[C@@H]1OC(C)=O	-1.6%[8.59 µM]	9.1%[8.59 µM]
CN(C)CCC1(c2ccc(Cl)cc2)Cc2ccccc2C(=O)O1 (centres undefined)	-14.5%	35.5µM*
CCCCCCCCCCCCCCCC(=O)O[C@@H]1[C@@H](O)[C@@H](O)[C@@H]([C@H](NC(=O)[C@@H]2C[C@@H](CCC)CN2C)[C@H](C)Cl)O[C@@H]1SC	-24.5%	-13.0%
C[C@H]1CC[C@H]2C(=O)O[C@H](CO)CN2[C@H]1c1ccc(Br)cc1	.	-20.5%[8.59 µM]
CN(C)CCc1c[nH]c2ccc(O)cc12	-9.0%	-13.3%
CN1[C@@H]2CC[C@H]1CC(O[C@@H](c1ccccc1)c1ccc(Cl)cc1)C2 (some centres undefined)	10µM*	4.47µM*
CC1=CC2C(=O)c3cccc(O)c3C(=O)C2C(O)=C1 (centres undefined)	-5.0%	10.8%
COC(=O)C1(C)C2CC(C)C(c3ccccc32)N1C(=O)C(F)(F)F (centres undefined)	.	-9.1%[8.59 µM]
CC12C=C(C=CCCc3ccco3)C(C)(C1)[C@H](CCc1ccco1)CC2=O (some centres undefined)	-23.9%[8.59 µM]	28.8%[8.59 µM]
COc1cccc(-n2ncc3c(NN=Cc4ccc(C(=O)NCCN(C)C)cc4)ncnc32)c1	10.5%	9.96µM*
COCC=CC1=CC2=CC(=O)C(C)(OC(=O)c3cnc4ccccc4n3)C(=O)C2=CN1C1CC1 (centres undefined)	6.2%[8.59 µM]	32.2%[8.59 µM]
CCOC(=O)NN=C1C[C@@H](O)[C@@H](O)[C@@H]2[C@H]3C(=O)N(c4cccc(Oc5ccccc5)c4)C(=O)[C@@H]3CC[C@@H]12	-10.0%[8.59 µM]	36.5%[8.59 µM]
CC(C)=CCCC(C)=CC=CC1=CC2(C)CC1(C)C(C=C(C)CCC=C(C)C)CC2=O (centres undefined)	3.0%[8.59 µM]	?
CC(=C\c1ccccc1)/C=C1/SC(=S)N(CC(=O)O)C1=O	-20.0%	-17.5%
CC1(C)O[C@H]2OC([C@H](O)CON3C(=O)c4ccccc4C3=O)[C@H](O)[C@@H]2O1 (some centres undefined)	-8.6%[8.59 µM]	?
O=c1ncccn1[C@@H]1O[C@H](CO)C(O)[C@@H]1O (some centres undefined)	-3.0%	-4.3%
C[C@@H](CN(C)C)CN1c2ccccc2Sc2ccccc21	?	11.2µM*
O=C(NCCCCc1ccccc1)c1cccc(NC(=O)c2ccccc2)c1	-15.8%	-14.2%
COc1cc2c(cc1OC)[C@@H]1O[C@](CCCCN3C(=O)c4ccccc4C3=O)(C2)OC2=C1C(=O)CCC2	.	-17.1%[8.59 µM]
CCc1ccc(S(=O)(=O)O)cc1	-8.2%	-2.6%
CCCCCC(=O)N1C[C@H](O)[C@@H](n2cc(C3CC3)nn2)C[C@H]1c1ccc(C)cc1	.	9.6%
O=C(Nc1n[nH]c2nnc(-c3cccnc3)cc12)C1CC1	-25.0%	?
COC(=O)C1=C[C@H]([C@@H](C)[C@H](OC)c2ccccc2Br)[C@H]2c3ccccc3O[C@@H]12	1.68µM*	?
